Results as given in PubChem BioAssay AID1347426 (Functional Genomics Laboratory (NCATS/FGL), 2020).
The whole screen tested about 31,000 sequences, of which about 1,400 (4.5%) were called active. This is one part of a sample in which actives are shown more often than they occur.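 The calls were made as follows: active = median seed-adjusted z-score above 1 or below -1; inactive = the rest.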

assay: Novel Modifiers of Survival Motor Neuron (SMN) Protein: Gene Identification via Genome-wide siRNA Screen; conditions: HEK293T SMN2-luciferase reporter, siRNA knockdown, 72 h; actives lie on both sides
Excerpt: Spinal muscular atrophy (SMA) is the most common neuromuscular autosomal recessive disorder and one of the leading genetic causes of infant death. SMA results from mutations inducing loss of function or deletion in the survival of motor neuron-1 gene (SMN1), leading to deficiency of the survival motor neuron (SMN) protein. Although a second nearly identical gene, SMN2, is retained in humans, its expression primarily produces an aberrantly spliced isoform that is largely unstable and quickly degraded. We performed a genome-wide RNAi screen using a cell-based reporter assay to identify genes and pathways that modulate SMN protein stability. The screen identified over 200 genes that led to the greatest increase or decrease in luciferase expression.
Using HEK293T cells stably expressing a luciferase reporter that combines the promoter and splicing based cassettes in tandem with the major portion of the native SMN2 cDNA with luciferase, we performed a genome-wide RNAi screen to identify modulators of SMN protein levels. Luciferase is expressed when full-length SMN protein is generated with luminescence signal proportional to SMN protein levels. Our luciferase-based reporter assay was used to screen Ambion Silencer Select Human Druggable Genome siRNA library (10418 genes, 3 unique siRNAs per gene) using lipid-based reverse transfection.
Briefly, 1 pmol of each siRNA was spotted to a well of a 384-well plate (Corning, Corning, NY) and 20 microL of serum-free DMEM containing […] of Lipofectamine RNAiMax (Life Technologies, Carlsbad, CA) was then added to each well. Transfected cells were maintained at 37 degrees C in 5% CO2 for 72 hours, 20 microL of ONE-Glo Reagent (Promega) was added to wells for luciferase quantification. Raw luminescence reads were normalized to Ambion(R) Silencer(R) Negative Control #2 siRNA, then log10 transformed. A robust statistical measure of median absolute deviation (MAD) to standardize siRNA activities from each screen. Common Seed Analysis was used to help prioritize clean hits as opposed to those appearing to arise from seed based off-target effects. Candidate modulators were defined as the genes having a MAD score greater than 1.0 or less than -1.0.

| Sequence | median seed-adjusted z-score |
| --- | --- |
| CAACUUCUCCGUAGCAGAATT against AKT2 | 0 (inactive) |
| GAAUUGGACAUUUCGGAUATT against NEK10 | -0.0464 (inactive) |
| GGACCACAAGGGAAUACAATT against KHDRBS1 | 0.0916 (inactive) |
| GGAAAAUCAUCUUAUCAGATT against TEAD1 | 1.31 (active) |
| GAAUCAACAAGAUUGGGAATT against CBS | -0.0696 (inactive) |
| GCUAAACAGUUCGCAAGGATT against IGF2R | 0.274 (inactive) |
| CACCCACACCGGAUUGAAATT against BAG5 | -0.0153 (inactive) |
| CCGUCAUUGUCAACCGGAATT against SLC4A5 | 1.3 (active) |
| UCAAUGCCUCCUUAAUUUUTT against ZNF321 | -0.642 (inactive) |
| CCAUCCUUCAGGCGAAUUATT against ACTR8 | -0.366 (inactive) |
| GUGUGGUAGCUAUUGACAATT against TSC22D1 | 0 (inactive) |
| CACUGUCCUUGGGUGAAUATT against ZDHHC20 | -0.936 (inactive) |
| CCAGCUCUGGAAUUAGAUATT against NRBP1 | -1.13 (active) |
| GCAGUUCGAGAAGAACUUUTT against LMBR1 | 0.236 (inactive) |
| AUACCUGAACAGUCCCUCATT against NOBOX | -0.426 (inactive) |
| GGAUAUGCCUUAGAUUACATT against PRTFDC1 | 0.493 (inactive) |
| CAGUGAAGAUAAAAUUCAATT against CRIP3 | 1.7 (active) |
| GGUAUUACUUUGCAAUCGATT against CACNA2D1 | -0.541 (inactive) |
| AGAGAUACUUCUUAAAUCATT against YAP1 | -0.247 (inactive) |
| CCGUUGCUCUAUCUUCGUATT against SETBP1 | 0.0232 (inactive) |
| CCCAGGCUCGAAUCCCAUATT against PLD3 | 0.066 (inactive) |
| GGGCCGCUUUAGAAAGGUATT against SNX1 | 0.0261 (inactive) |
| GGUCAGAACAUUCACCGAATT against CFTR | -1.23 (active) |

| Sequence | median seed-adjusted z-score |
| --- | --- |
| CAACAUUCAUGGACGGGAATT against SLC2A7 | -0.0337 (inactive) |
| CAGUAGAUGUGGAAAAGGATT against PTK2B | 1.71 (active) |
| AGAUGUACCUAUGUCAAGATT against OVOL1 | -0.0414 (inactive) |
| CAAGAAGCAUUAUUACGAUTT against PPIL2 | -0.467 (inactive) |
| GCAGUAUGCAGAUUGUUCATT against FGL1 | -0.259 (inactive) |
| UGAGCACAAUCAAGUCUAATT against BRD4 | 1.13 (active) |
| GAUUCGUUCUUCUACAACUTT against PSMD2 | -1.44 (active) |
| GCAGAUCCCUUGUUUUCCUTT against APLN | 0.0181 (inactive) |
| GCCGCAACAUGGAAGUACATT against MAPK8IP3 | 0.734 (inactive) |
| CAAGCAUAUUAAUGAGGUUTT against DYRK1A | -1.3 (active) |
| GAGCUAGCGAAUAACCUUATT against DDX42 | -2.13 (active) |
| GAAUUGAAACGAGCUAGAATT against TAF13 | -0.919 (inactive) |
| GCUGAUCUAUCACAAACCATT against SERPINA2 | 0.285 (inactive) |
| AGGCAUUCCUCGGAAGUCATT against SMAD7 | -0.25 (inactive) |
| CGUGGGAUAUGUUGACGGATT against BTNL3 | 0 (inactive) |
| GGACUGUCAAUCUUAGAUATT against GRK4 | -0.267 (inactive) |
| GCAGGGUCAUUACGACUCATT against PAX9 | -1.16 (active) |
| GGACGACUUCUUUAAGUCATT against PGD | -1.55 (active) |
| CCAGGUGUAUUCAAUGGAATT against FMO3 | -0.0769 (inactive) |
| GUCCCGAUCUGUGCUCUGATT against DUSP2 | 0.576 (inactive) |
| GAACAACCCUAACCCAAGATT against ITGAM | -1.56 (active) |
| GCAUUGUCCGUCUUCAUCATT against GLP1R | 0 (inactive) |
| GAGUGGAAGUCAUACCCUATT against TTLL3 | -0.194 (inactive) |

| Sequence | median seed-adjusted z-score |
| --- | --- |
| CAACGAUCCCUGUACCAGUTT against GABBR2 | -0.038 (inactive) |
| CAGGAGUGAUUAAACGGUUTT against GNAI3 | 0.0656 (inactive) |
| AGACCGACCUGGGCAUGAATT against SARM1 | 0.343 (inactive) |
| AGAAGGUGACUCAAAGAAUTT against WFDC1 | 0.152 (inactive) |
| CGAGAUAACUACUUUCGGATT against RALB | -0.534 (inactive) |
| GGAAGUAUUAGGGUACAAATT against SOS2 | 0.3 (inactive) |
| UGGUGCUGUUGGUAAAACATT against CDC42 | -0.0938 (inactive) |
| CCAAAAUUGAAGUAAUAGATT against GTF2E2 | -1.32 (active) |
| UCUUAUUUAUUCUACAUCCTT against TNFRSF6B | 0.0458 (inactive) |
| GCAAAACCCUGGAAGGAUATT against KCTD11 | 0.374 (inactive) |
| CAACCAUCGAGCAAAUGAATT against MAPK1 | 0 (inactive) |
| CGCAUCCAAGAGUACCUUUTT against ZNF229 | -0.497 (inactive) |
| GGUCAUAGGUUUUGGAUCUTT against HIATL1 | 0.327 (inactive) |
| GAGUGGACUGGGCAAAUCATT against 3-Sep | 0.0683 (inactive) |
| GCAGUUAGAUGUCAGGACATT against PPIA | 0.0169 (inactive) |
| ACAAUAAGCUGGACCUCUATT against TLR9 | -0.0834 (inactive) |
| GGAGAUACUCCGAACCUCATT against TEX13A | -1.22 (active) |
| AAAUCCCUUUGACACCUUUTT against DNAJB1 | 0.466 (inactive) |
| ACCACCAAAUGAAGAAUAATT against AKR7A3 | 0.455 (inactive) |
| GAUCCAGAAGGGUAGUUAUTT against SERPINB2 | -0.0739 (inactive) |
| CAGCAACCAGAGGAGUAUATT against TCF20 | 0.392 (inactive) |
| GGCACGUCCUGUUACACCATT against LMO4 | -0.067 (inactive) |
| GGAGAUAAGAGAUCAUAUUTT against OXNAD1 | 0.36 (inactive) |
